Screening data: PubChem BioAssay, National Center for Advancing Translational Sciences (NCATS)
ERG Ets-DNA blk: ERG Ets/DNA interaction inhibition; P11308; fluorescence polarization, His-ERG Ets domain / labelled DNA; Potency, µM (highest dose often 76.9 µM), without a hit: at the top dose FP activity, negative = inhibition, usual class: inhibitors; hit rate 0.028% among 370,000; active = well fitted inhibition curve with a large enough effect in the polarisation, with a control signal flat; inconclusive = small, poorly fitted or top-dose-only effect, or effect the other way, or a change in a side signal; inactive = no such curve, though single readings can be large or run the other way; the % refers to the polarisation;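 note: polarization taken with two DNA probes labelled with fluorescein and Texas red; % of control where 0% means no effect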
Target sequence (P11308 whole entry, looked up, the tested form may be a part): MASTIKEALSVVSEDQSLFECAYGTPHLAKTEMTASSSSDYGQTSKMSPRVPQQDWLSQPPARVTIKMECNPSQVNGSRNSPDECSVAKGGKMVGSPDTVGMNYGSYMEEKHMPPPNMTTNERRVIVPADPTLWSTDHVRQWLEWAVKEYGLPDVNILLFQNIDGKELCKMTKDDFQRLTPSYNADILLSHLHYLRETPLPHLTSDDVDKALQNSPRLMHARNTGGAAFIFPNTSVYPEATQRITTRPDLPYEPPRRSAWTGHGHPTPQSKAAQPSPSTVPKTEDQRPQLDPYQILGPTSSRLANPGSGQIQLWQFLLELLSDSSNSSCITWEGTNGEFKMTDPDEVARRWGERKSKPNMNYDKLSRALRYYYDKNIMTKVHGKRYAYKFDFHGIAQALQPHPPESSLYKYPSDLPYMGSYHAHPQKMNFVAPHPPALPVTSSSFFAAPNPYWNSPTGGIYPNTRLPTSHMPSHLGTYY
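His-tagged ERG Ets domain (1 uM in the protein solution; 300mM KCl, 50mM Tris-HCl, 1mM EDTA, 1mM DTT, pH 7.5) received compound, then a probe mix of 5 nM fluorescein-DNA and 100nM Texas-615-DNA. Fluorescence polarization was read for both dyes.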
Anesthetic bind: candidate novel general anesthetic via apoferritin binding. apoferritin/1-aminoanthracene competitive binding, fluorescence. Potency, µM (highest dose often 77.5 µM), inactives show at the top dose activity change, negative = displacement, usual class: inhibitors. hit rate 0.074% among 350,000. AID 485281; note: % is set by controls: 0 for no effect and ±100 for the full control effect; nearly all actives have a fitted effect of over 20% in size
Target sequence (P02791 2-175 limits assumed): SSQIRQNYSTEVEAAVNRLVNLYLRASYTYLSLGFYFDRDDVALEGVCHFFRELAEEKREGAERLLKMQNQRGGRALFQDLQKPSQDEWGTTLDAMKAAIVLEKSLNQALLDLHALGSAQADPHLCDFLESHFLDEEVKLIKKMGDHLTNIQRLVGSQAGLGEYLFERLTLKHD
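Horse-spleen apoferritin (10 uM) was mixed with 50% saturated 1-aminoanthracene in PBS, exposed to compounds for 10 min at room temperature, and read for fluorescence (ex 380 nm, em 535 nm). Competitive displacement was fitted with a four-parameter Hill equation.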
BRCA1 expr up: activators of BRCA1 expression. MCF7-BRCA1-FFLuc reporter, luminescence, 48 h; response scale: scaled: vehicle 0%, 10 µM genistein 100%. Potency, µM (highest dose often 46.1 µM), for the others: top-dose activation, hits mostly activators. hit rate 1.1% among 380,000. AID 624202; note: nearly all actives have a fitted effect of over 80% in size
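MCF7-BRCA1-FFLuc cells, 2000/well in phenol-red-free MEM, attached 2 h then treated 48 h at 37 C. Luciferase luminescence read 15 min after reagent; normalized to genistein maximum activation (10microM) and DMSO, concentration-response fitted.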
GoLoco inh red: RGS12 GoLoco-Gai1 interaction inhibition; AID 880; hit rate 0.44% among 230,000; Gai1:RGS12 GoLoco peptide FP, rhodamine, 10 min; Potency, µM (top dose mostly 61.6 µM), inactives show top-dose activity, negative = inhibition, usual class: inhibitors; active = well fitted inhibition curve with a large enough effect, not every such curve was filed as active; inactive = no such curve, though single readings can be large or run the other way; note: % is set by controls: 0 for no effect and ±100 for the full control effect; nearly all actives have a fitted effect of over 30% in size
Active calls of the source: *; i = inactive; ? = inconclusive; . = not tested or not shown; ! = repeats disagree; [ ] = another dose, or the depositor's remark. Rows were chosen to be rich in hits. Some 1.2% of all compounds tested hit in one or more screens of this group. Unless noted, calls come from the whole dose curve; as a rule, active = well fitted curve in the direction sought with a large enough effect; inconclusive = small, poorly fitted or top-dose-only effect, or another doubt; inactive = no such curve, though single readings can be large; an effect the other way counts as inactive or inconclusive. Potency is the fitted concentration of half-maximal effect.

SMILES	ERG Ets-DNA blk	Anesthetic bind	BRCA1 expr up	GoLoco inh red
Cc1ccc(NC(=O)Cn2c(SCc3ccc(F)cc3)nc3cccnc32)cc1F	-1%	-10%	.	.
CCc1cccc(C)c1NC(=O)CSc1nc2ccc(N3C(=O)c4ccccc4C3=O)cc2s1	8%	-11%	-3%	7%
C=Cc1ccc(Cn2nc(-c3ccc(C)cc3)ccc2=O)cc1	9%	16µM*	-25%	.
CC1CCc2c(sc3nn[nH]c(=O)c23)C1 (stereo not given)	.	25µM*	29%	13%
COC(=O)C(Cc1ccc(OC(=O)c2ccc(C(F)(F)F)cc2)cc1)N1Cc2ccccc2C1=O (stereo not given)	4%	?	11µM*	0%
CN(C)C1CCN(CCCOc2ccc(-c3ccc(C#N)cc3)cc2)C1 (stereo not given)	.	-13%	.	.
CCCNC(=O)c1ccc(Cn2cc(-c3ccc(OC)cc3)nc2C(C)N)cc1 (stereo not given)	-1%	.	11µM*	.
CCCCCCCCCCCCCCCC[n+]1cccc(C(=O)N(CC)CC)c1	17%	16µM*	-25%	9%
O=[N+]([O-])c1cccc(C(F)(F)F)c1	.	.	.	-6%
CCOc1ccccc1-c1c2cc(O)c(=O)cc-2oc2cc(O)c(O)cc12	?	2%	-81%	i
c1ccc(-c2nc(N3CCN(c4ccccc4)CC3)nc(-n3ccnc3)n2)cc1	-3%	-16%	-52%	.
CCOc1ccccc1N1C(=O)c2ccccc2N/C1=C\N1CCN(C(=O)c2ccco2)CC1	.	.	0%	.
CCCc1nnc(NC(=O)Nc2ccccc2OC)s1	-18%	?	22µM*	1%
Cc1nc(N)sc1N=Nc1ccccc1C(F)(F)F	5%	?	7.1µM*	.
O=C(COC(=O)CNC(=O)C1CCCCC1)NC1CC1	.	.	0%	.
COc1cccc2nc(-c3cccs3)nc(NN3C(=O)C=C(C)C3=O)c12	.	-11%	.	.
CCOC(=O)/C(C)=C1\NC(C)(C)Cc2ccccc21	-3%	-7%	-20%	28µM*
c1ccc(Cc2ccc(OCCn3cncn3)cc2)cc1	-1%	-6%	-3%	4%
COc1cc(/C=C(\C#N)C(=O)Nc2cccc(C(=O)O)c2)ccc1OCc1ccc(F)cc1	-3%	-14%	11µM*	.
Cc1ccc(N2C(=O)c3ccccc3C2Nc2ccc(S(=O)(=O)N3CCCCC3)cc2)nc1 (stereo not given)	-10%	-19%	-7%	8%
COc1ccc(C)cc1NC(=O)CCS(=O)(=O)c1cc2c3c(c1)CCN3C(=O)CC2	-10%	-7%	5%	.
O=c1c2sccc2nc(SCc2cc(=O)n3cc(Br)ccc3n2)n1Cc1ccccn1	8%	-19%	6.3µM*	8%
CNc1nc(-c2ccc3c(c2)CCN3C(=O)c2ccc(F)cc2)cs1	7%	-14%	36%	6%
CC(=O)c1ccc(NC(=O)C2(c3ccccc3)CC2(Cl)Cl)cc1 (stereo not given)	-9%	-21%	10µM*	10%
O=C(O)c1ccc(COc2ccc(CO)cc2Cl)cc1	.	-4%	7.9µM*	-5%
SMILES	ERG Ets-DNA blk	Anesthetic bind	BRCA1 expr up	GoLoco inh red
COc1ccc(C(=O)Nc2cc3c4c(c2)CC(=O)N4CCC3)cc1	-3%	.	-8%	.
CC1CC(C)CN(CC(=O)Nc2ccc3c(c2)OCCO3)C1 (stereo not given)	-7%	-9%	13µM*	-3%
C1CCC[C@H]2CCCN3CC[C@H](CCCCCC[C@@H]4CCCN5CC[C@H](CC1)OC45)OC23	.	-1%	.	4%
COC(=O)C(Cc1ccc(OC(=O)c2ccc(Cl)cc2)cc1)N1Cc2ccccc2C1=O (stereo not given)	-8%	-3%	13µM*	-1%
O=C(NCCCc1ccccc1)c1cnc2n(c1=O)CCS2	1%	7%	6.3µM*	12%
O=C(CNC1CCCCC1)Nc1cccc([N+](=O)[O-])c1	-17%	.	38%	.
Nc1ccc(/C=C/c2ccnc3ccccc23)cc1	.	.	31%	.
O=C(NCCc1ccc(Cl)cc1)c1cnc2n(c1=O)CCS2	-11%	-10%	?	5%
CN(N=O)C(=O)N[C@H]1C(O)C(O)C(CO)O[C@@H]1O (stereo not given in full)	.	1%	.	20µM*
Cc1cc2cc(CNC(=O)c3cccs3)ccc2n1C	18µM*	-10%	-1%	1%
O=C(NC1CC1)c1sc2cc([N+](=O)[O-])ccc2c1Cl	-8%	-3%	53%	4%
Cc1cccc(Nc2ccc([N+](=O)[O-])cn2)c1	7%	?	11µM*	.
O=C(NC1CC1)c1ccc(-c2cnc3cccnn23)cc1	.	.	7.9µM*	.
Cn1c(/C(C#N)=C/c2ccc(O)cc2)nc2ccccc21	3%	0%	11µM*	-4%
CCc1nnc(NC(=O)c2ccc3c(c2)C(=O)N(C(C)(C)C)C3=O)s1	4%	-9%	14µM*	6%
COc1ccc(Nc2nc(-c3cccnc3)cs2)c(OC)c1	14%	-15%	11µM*	.
O=C(O)c1ccc(N/N=C2/CCCc3ccccc32)cc1	-9%	5%	7.1µM*	13%
O=C(O)/C=C\c1c2ccc(=O)c(O)c-2oc2c(O)c(O)ccc12	.	.	.	0.89µM*
N#Cc1ccc(NC(=O)COc2ccccc2C(=O)Nc2ccccc2)cc1	.	.	0%	.
O=c1[nH]c2ccccc2nc1/C=C/c1ccc(O)cc1	32%	74%	?	31%
CC(=O)c1cccc(NC(=S)NC(=O)c2ccc(Br)cc2)c1	-11%	-10%	?	24%
COc1ccc(NC(=O)c2cc(C)on2)cc1OC	8%	-2%	15%	11%
C/C=C1\COC(C(=O)NC)(C(F)(F)F)C=C1C=C1CCCCC1 (stereo not given)	.	-18%	.	.
COC(=O)N1C2CC3(C)CC(=O)CC1(C)C3c1ccccc12 (stereo not given)	.	.	.	5%[14.2 µM]
C[C@H](NC(=O)CNC(=O)[C@@H](NC(=O)[C@H](Cc1ccccc1)NC(=O)CNC(=O)CNC[C@@H](N)Cc1ccccc1)[C@@H](C)O)C(=O)N[C@@H](CCCN=C(N)N)C(=O)N[C@@H](CCCCN)C(=O)N[C@@H](CO)C(=O)N[C@@H](C)C(=O)N[C@@H](CCCN=C(N)N)C(=O)N[C@@H](CCCCN)C(N)=O	.	-14%	.	.
